Shiga inhibitor: blocks Shiga toxin action in Vero cells; Vero cells, Shiga toxin protein synthesis inhibition reporter; inhibition, % at 38.7 µM; actives 9.2% (n = 290,000); in the data active = inhibition mostly above about 28%, no sharp cut-off; inactive = mostly below about 43%; note: 0% is about no effect
Pf growth 48h: P. falciparum growth inhibition at 48 hours (one generation) | actives 5.9% (n = 310,000) | P. falciparum luciferase growth in erythrocytes, 48 h | Potency, µM (series often up to 28.7 µM), without a hit: at the highest dose activity change, negative = inhibition, usual class: inhibitors; active = well fitted inhibition curve with a large enough effect; inconclusive = small, poorly fitted or top-dose-only effect, or another doubt; inactive = no such curve, though single readings can be large or run the other way; note: potency is the fitted concentration of half-maximal effect; % is set by controls: 0 for no effect and ±100 for the full control effect
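Erythrocytes infected with P. falciparum carrying an integrated firefly luciferase reporter (2% hematocrit, 0.1% parasitemia final) were exposed to compounds in RPMI 1640 with 0.5% Albumax at 37 C, 5% CO2. Growth inhibition was scored as reduced luminescence.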
Pf growth 96h: P. falciparum growth inhibition at 96 hour, primary screen for plastid delayed-death inhibitors; actives 6.9% (n = 320,000); Potency, µM (highest dose often 28.7 µM), without a hit: top-dose activity change, negative = inhibition, actives largely listed as inhibitors; P. falciparum luciferase reporter growth, 96 h; active = well fitted inhibition curve with a large enough effect; inconclusive = small, poorly fitted or top-dose-only effect, or another doubt; inactive = no such curve, though single readings can be large or run the other way; note: potency is the fitted concentration of half-maximal effect; % is set by controls: 0 for no effect and ±100 for the full control effect
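Two-generation exposure (96 h) targets delayed-death phenotype. Reporter parasites carrying integrated firefly luciferase, in red cells at 2% hematocrit and 0.05% parasitemia final, kept at 37 C, 5% CO2; luminescence loss indicates inhibition.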
SARS PLpro yeast: SARS-CoV PLP inhibition in yeast. Potency, µM (series often up to 32.9 µM), for the others: at the highest dose activity, positive = growth rescue, usual class: activators. actives 0.19% (n = 330,000). S. cerevisiae expressing SARS-CoV PLpro, growth rescue; note: potency is the fitted concentration of half-maximal effect; 0% is about no effect; nearly all actives have a fitted effect of over 55% in size
Cycloheximide cs: counter-screen hit for Shiga toxin inhibitors, cycloheximide | cell reporter, cycloheximide protein synthesis inhibition counterscreen | max response, % | actives 12% (n = 300,000) | AID 2314; in the data active = max response mostly above about 13%, no sharp cut-off; inactive = mostly below about 14%; note: read at 38.3 µM for the half of the compounds with a filed dose; 0% is about no effect
NS1 inh: blocks influenza NS1 protein function. Potency, µM (top dose mostly 46.1 µM), for inactives: at the top dose activity, positive = more growth. actives 0.4% (n = 270,000); note: potency is the fitted concentration of half-maximal effect; actives are rising curves; nearly all actives have a fitted effect of over 50% in size
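OD600 was taken as the measure of yeast growth restored by compound in an NS1-expressing S. cerevisiae strain. Cells had been washed out of glucose medium and diluted 1:100 into galactose -URA medium, pH 6.0.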
* = called active by the depositor; i = inactive; ? = inconclusive; . = no result given. Only some compounds are listed: those with a hit (about 21% of all), similar ones and a draw of the others. Unless noted, calls come from the whole dose curve.

SMILES | Shiga inhibitor | Pf growth 48h | Pf growth 96h | SARS PLpro yeast | Cycloheximide cs | NS1 inh
CC(=O)Nc1ccc(S(=O)(=O)NCc2nc(-c3ccccc3Cl)no2)cc1 | -12 | -1% | 23% | 1% | -4 | 1%
COc1ccc(CNC(=O)C23CN(Cc4ccccc4)CC2C(c2ccc([N+](=O)[O-])cc2)=NO3)cc1 (stereo not drawn) | -8 | 6.6µM* | 13µM* | -4% | -3 | 5%
CCC1CN(C(=O)N2CCC(C(=O)NCc3ccco3)CC2)c2ccccc2O1 (stereo not drawn) | -7 | -2% | 12µM* | -1% | -11 | -1%
CCNc1nnc(SCC(=O)NC2CCCCCC2)s1 | . | 0% | 2% | 0% | . | .
CC1CCCN(C(=S)Nc2ccc(Nc3ccccc3)cc2)C1 (stereo not drawn) | 99* | 130% | 6% | -2% | 23* | 11%
Cc1c(/C=N/NC(=O)c2cc(=O)[nH]c(=O)[nH]2)c2ccccn2c1C(=O)c1ccccc1 | -24 | 3.3µM* | . | 1% | -2 | 4%
CCCN(C(=O)CSc1nc2c(cnn2-c2ccccc2)c(=O)[nH]1)C1CCS(=O)(=O)C1 (stereo not drawn) | 2 | 9.3µM* | ? | 14% | -6 | 11%
Nc1nnc(SCC(=O)c2ccc3ccccc3c2)s1 | 151* | . | 96% | -6% | 85* | 21%
COc1ccc(-c2ccc(=O)n(Cc3ccc([N+](=O)[O-])cc3)n2)cc1 | -4 | -18% | 9% | -13% | -1 | .
O=C(NCc1cccnc1)C1CCN(c2ccc(S(=O)(=O)N3CCOCC3)cc2Cl)CC1 | -4 | -14% | 32% | -1% | -2 | 0%
O=C(COc1ccccc1F)Nc1ccc(S(=O)(=O)NCc2ccco2)cc1 | 40 | -9% | ? | 5% | 40* | -8%
COCCNC(=O)c1csc(Nc2cccc3ccccc23)n1 | 6 | ? | ? | ? | 6 | -23%
Fc1ccc2[nH]c3c(N4CCc5ccccc5C4)ncnc3c2c1 | -12 | 2.9µM* | 1.9µM* | -1% | 7 | -4%
O=C(c1cccc(S(=O)(=O)N2CCCCC2)c1)N1CCc2ccccc21 | 8 | 11% | 1.2µM* | 5% | -3 | 3%
CCOc1ccc(/C=N/NC(=O)c2ccccc2Cl)cc1CN1CC2CC(C1)c1cccc(=O)n1C2 (stereo not drawn) | . | 8.3µM* | -23% | 2% | . | .
CCOC(=O)c1oc2cc(C)cc(C)c2c1C | -1 | 5% | 15% | -1% | -2 | 5%
O=C(/C=N/NC(=O)c1ccc(Cl)cc1Cl)c1ccccc1 | 72* | 20% | 28% | -1% | 30* | -38%
S=C(NCCc1ccc(Cl)cc1)NCc1ccccc1 | -4 | 23% | ? | -14% | 9 | -79%
CCN1CCN(C(=O)NCc2ccccc2)CC1 | -14 | 12% | 24% | -3% | -1 | 1%
Cc1ccc2cc(CN(Cc3ccco3)C(=S)NCC3CCCO3)c(=O)[nH]c2c1 (stereo not drawn) | -5 | -4% | 3.7µM* | 0% | 1 | 3%
CN(C)c1ccc(/C=C2\CCC/C(=C\c3ccccc3)C2=O)cc1 | 22 | ? | ? | -29% | 16 | 5%
Cn1nccc1C(=O)N1CCCC(Nc2ccc(F)cc2)C1 (stereo not drawn) | -8 | 13% | ? | 0% | -2 | 4%
O=C1c2ccccc2C(=O)N1c1cccc(-c2nc3ccccc3o2)c1 | 3 | 13% | . | -4% | 1 | -9%
Cc1ccc(N=Nc2cc(C)ccc2N)cc1 | 50* | 232% | i | 0% | 38* | -7%
COc1ccc(C(C)=O)cc1COC(=O)c1cc(=O)c2ccccc2o1 | 1 | 8% | 22% | 12% | -4 | 0%
O=C(NCCO)c1ccc(Cl)cc1 | . | . | . | . | . | -11%
CC(=O)N1N=C(c2ccc(C)c([N+](=O)[O-])c2)OC1(C)C | -2 | 9.3µM* | ? | -2% | 7 | -5%
Cc1nc(SCC(=O)N2c3ccccc3Sc3ccccc32)n[nH]1 | -10 | . | 16% | 0% | -6 | -5%
Cc1cc(C)c(C)c(S(=O)(=O)N2CCC(C(=O)NCCCN3CCCC3=O)CC2)c1C | . | ? | ? | -1% | . | .

Screens: PubChem, National Center for Advancing Translational Sciences (NCATS)
